Of roughly 7,900 targets only a part is listed; those with a hit were picked by preference. About 0.6% of all pairs of compound and target were hits.
How the values were obtained:
Experiment in all cases: log2 fold change, soluble protein after heating vs DMSO (PISA); higher = thermal stabilisation; K562 cells, 10 uM, 30 min; active = over 0.2 and 3.5 SD of the protein, either way, in both replicates (recomputed)
[1] = compound: CC[C@@H]1C(=O)N(C)c2cnc(Nc3ccc(C(=O)NC4CCN(C)CC4)cc3OC)nc2N1C1CCCC1
Procedure, shortened: (§1)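 K562 cells at 2×10^6 cells/mL were given 10 μM compound for 30 min. Aliquots then went through 3 min of heating across 48°C-58°C, were pooled, and were extracted in PBS with 0.5% NP-40 at 4°C, and the supernatant after 21,000xg for 90 min was quantified by TMTpro 16plex LC-MS/MS with channel sums equalised. Thermal stability relative to control samples, from duplicates, is given as log2 fold change.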

[2] = compound: CC[C@@H]1C(=O)N(C)c2cnc(Nc3ccc(C(=O)N[C@H]4CC[C@H](N5CCN(CC6CC6)CC5)CC4)cc3OC)nc2N1C(C)C [volasertib]
Procedure, shortened: as §1

[3] = compound: CC[C@H](C)N1C=C(C2=C(C=C(C=C21)C3=CN=C(C=C3)N4CCNCC4)C(=O)NCC5=C(C=C(NC5=O)C)C)C
Procedure, shortened: as §1

[4] = compound: CC[C@H](C)[C@@H](C(=O)N[C@@H]([C@@H](C)O)C(=O)N[C@@H](CC(C)C)C(=O)[C@]1(CO1)C)NC(=O)[C@H]([C@@H](C)CC)N(C)C(=O)C [epoxomicin]
Procedure, shortened: as §1

[5] = compound: CCn1c(C(=O)N(C2CC2)C2CC2)cc2c3c(ncn3C)c(Nc3cc(C)n(C)n3)nc21
Procedure, shortened: as §1

[6] = compound: CCn1cc(-c2ccnc3[nH]c(-c4cccc(CN(C)C)c4)cc23)c(-c2ccc(NC(=O)N(C)C)cc2)n1
Procedure, shortened: as §1

[7] = compound: CN(C)CC(=O)Nc1ccc2[nH]c(=O)c3ccccc3c2c1
Procedure, shortened: as §1

[8] = compound: CN(CCOC1=CC=C(C=C1)C[C@H]2C(=O)NC(=O)S2)C3=CC=CC=N3 (racemic) [rosiglitazone]
Procedure, shortened: as §1

[9] = compound: CN1C2=C(C3=C1C(=O)N(N=C3)CC4=CC(=CC=C4)N)SC(=C2)S(=O)C
Procedure, shortened: as §1

[10] = compound: CN1CCC(CNc2ccc3ncc(-c4cccc(OC(F)(F)F)c4)n3n2)CC1
Procedure, shortened: as §1

Measured: log2 fold change

NUDT21 (UniProt O43809)
inactive: [1] 0.036 | [2] 0.074 | [3] -0.033 | [4] -0.107 | [5] -0.02 | [6] 0.038 | [7] -0.041 | [8] -0.028 | [9] -0.013 | [10] 0.064

MRPS33 (UniProt Q9Y291)
inactive: [1] 0.016 | [2] 0.025 | [3] 0.057 | [4] -0.012 | [5] 0 | [6] -0.011 | [7] -0.01 | [8] -0.007 | [9] -0.001 | [10] 0.017

NDUFB8 (UniProt O95169)
inactive: [1] 0.008 | [2] -0.016 | [3] -0.036 | [4] 0.074 | [5] 0.041 | [6] 0.055 | [7] 0.016 | [8] 0.025 | [9] 0 | [10] 0.097

NNT (UniProt Q13423)
Sequence of UniProt Q13423 (Q13423 whole entry, looked up): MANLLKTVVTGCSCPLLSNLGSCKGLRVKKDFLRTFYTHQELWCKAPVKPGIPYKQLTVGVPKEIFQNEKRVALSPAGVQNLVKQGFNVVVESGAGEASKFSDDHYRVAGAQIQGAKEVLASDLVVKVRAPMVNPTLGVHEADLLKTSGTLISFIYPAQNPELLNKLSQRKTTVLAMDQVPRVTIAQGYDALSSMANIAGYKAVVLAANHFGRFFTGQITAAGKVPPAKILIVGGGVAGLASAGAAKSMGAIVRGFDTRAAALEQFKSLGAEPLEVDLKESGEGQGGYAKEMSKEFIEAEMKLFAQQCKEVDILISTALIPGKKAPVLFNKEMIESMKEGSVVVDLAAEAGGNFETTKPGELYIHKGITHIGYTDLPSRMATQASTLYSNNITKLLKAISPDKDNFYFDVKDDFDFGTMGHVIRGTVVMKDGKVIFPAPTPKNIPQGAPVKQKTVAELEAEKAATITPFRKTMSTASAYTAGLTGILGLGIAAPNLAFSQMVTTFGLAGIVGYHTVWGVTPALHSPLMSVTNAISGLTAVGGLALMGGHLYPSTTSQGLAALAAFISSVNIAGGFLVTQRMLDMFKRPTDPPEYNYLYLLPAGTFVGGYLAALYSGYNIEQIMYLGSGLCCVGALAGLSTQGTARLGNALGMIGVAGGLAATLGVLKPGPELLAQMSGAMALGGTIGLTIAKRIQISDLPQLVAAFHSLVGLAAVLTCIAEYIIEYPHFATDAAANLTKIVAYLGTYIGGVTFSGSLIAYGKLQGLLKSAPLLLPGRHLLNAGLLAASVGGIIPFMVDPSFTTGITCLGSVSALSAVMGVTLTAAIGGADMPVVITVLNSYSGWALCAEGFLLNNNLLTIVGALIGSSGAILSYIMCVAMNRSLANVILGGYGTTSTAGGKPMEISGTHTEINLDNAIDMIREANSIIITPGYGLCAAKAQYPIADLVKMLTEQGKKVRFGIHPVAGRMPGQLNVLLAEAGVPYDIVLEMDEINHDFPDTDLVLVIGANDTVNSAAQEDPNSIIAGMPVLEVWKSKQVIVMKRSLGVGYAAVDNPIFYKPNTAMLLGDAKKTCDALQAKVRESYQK
inactive: [1] 0 | [2] 0.013 | [3] 0.036 | [4] 0.023 | [5] -0.018 | [6] -0.073 | [7] 0.015 | [8] 0.042 | [9] -0.097 | [10] -0.008

NUP98 (UniProt P52948)
active: [2] -0.276
inactive: [1] -0.12 | [3] 0.084 | [4] -0.012 | [5] -0.027 | [6] -0.018 | [7] 0.039 | [8] 0.068 | [9] 0.033 | [10] -0.038

MRPL34 (UniProt Q9BQ48)
inactive: [1] 0.061 | [2] 0.029 | [3] -0.007 | [4] -0.042 | [5] -0.042 | [6] 0.109 | [7] -0.065 | [8] -0.028 | [9] 0.232 | [10] 0.048

PAFAH1B3 (UniProt Q15102)
inactive: [1] -0.017 | [2] 0.011 | [3] 0.042 | [4] 0.063 | [5] -0.102 | [6] -0.098 | [7] 0.069 | [8] 0.021 | [9] -0.012 | [10] 0.001

NR2C2 isoform 2 (UniProt P49116)
Sequence of UniProt P49116 (P49116 whole entry, looked up): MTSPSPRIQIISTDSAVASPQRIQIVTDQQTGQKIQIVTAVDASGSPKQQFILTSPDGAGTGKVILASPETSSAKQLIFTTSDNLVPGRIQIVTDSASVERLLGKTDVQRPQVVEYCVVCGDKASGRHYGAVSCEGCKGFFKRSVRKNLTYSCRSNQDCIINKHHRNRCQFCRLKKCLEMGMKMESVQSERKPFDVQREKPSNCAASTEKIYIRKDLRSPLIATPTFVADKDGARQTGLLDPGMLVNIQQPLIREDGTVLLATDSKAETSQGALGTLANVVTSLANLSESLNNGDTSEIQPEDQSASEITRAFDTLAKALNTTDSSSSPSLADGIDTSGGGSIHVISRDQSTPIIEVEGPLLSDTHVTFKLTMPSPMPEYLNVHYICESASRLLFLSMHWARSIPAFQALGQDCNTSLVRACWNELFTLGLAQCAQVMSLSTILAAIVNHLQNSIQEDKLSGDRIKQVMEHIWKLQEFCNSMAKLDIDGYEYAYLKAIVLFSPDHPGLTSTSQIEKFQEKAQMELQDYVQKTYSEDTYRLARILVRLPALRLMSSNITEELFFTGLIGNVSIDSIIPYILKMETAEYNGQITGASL
inactive: [1] 0.051 | [2] -0.102 | [3] 0.055 | [4] 0.036 | [5] -0.015 | [6] 0.049 | [7] -0.069 | [8] 0.022 | [9] 0.036 | [10] 0.046

MON1B (UniProt Q7L1V2)
inactive: [1] -0.002 | [2] -0.183 | [3] -0.021 | [4] -0.028 | [5] -0.025 | [6] 0.013 | [7] -0.024 | [8] 0.016 | [9] -0.011
active: [10] -0.377

MRPS25 (UniProt P82663)
inactive: [1] 0.031 | [2] -0.057 | [3] 0.145 | [4] -0.126 | [5] -0.091 | [6] -0.295 | [7] -0.056 | [8] -0.042 | [9] 0.074 | [10] 0.036

NCAPH (UniProt Q15003)
Sequence of UniProt Q15003 (Q15003 whole entry, looked up): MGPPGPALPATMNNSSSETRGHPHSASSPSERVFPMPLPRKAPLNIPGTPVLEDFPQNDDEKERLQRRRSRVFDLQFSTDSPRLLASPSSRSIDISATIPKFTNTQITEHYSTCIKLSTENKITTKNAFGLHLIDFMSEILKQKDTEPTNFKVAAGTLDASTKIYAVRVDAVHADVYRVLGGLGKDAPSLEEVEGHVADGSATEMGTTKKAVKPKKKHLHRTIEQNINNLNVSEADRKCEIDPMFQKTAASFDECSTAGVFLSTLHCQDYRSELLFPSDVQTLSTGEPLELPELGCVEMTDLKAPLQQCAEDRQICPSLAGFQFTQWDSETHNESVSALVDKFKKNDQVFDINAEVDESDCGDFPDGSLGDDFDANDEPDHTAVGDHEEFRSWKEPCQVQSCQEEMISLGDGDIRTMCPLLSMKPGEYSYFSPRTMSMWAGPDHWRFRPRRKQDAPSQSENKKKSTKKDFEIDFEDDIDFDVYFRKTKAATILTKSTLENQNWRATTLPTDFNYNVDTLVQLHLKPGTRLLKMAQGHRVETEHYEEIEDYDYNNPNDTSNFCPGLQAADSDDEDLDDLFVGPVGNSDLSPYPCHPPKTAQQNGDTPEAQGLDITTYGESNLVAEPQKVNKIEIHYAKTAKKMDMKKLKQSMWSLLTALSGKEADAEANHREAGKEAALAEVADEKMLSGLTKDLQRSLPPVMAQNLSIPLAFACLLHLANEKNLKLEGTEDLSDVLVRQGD
inactive: [1] -0.126 | [3] 0.051 | [4] 0.011 | [5] -0.054 | [6] 0.052 | [7] 0.043 | [8] 0.024 | [9] -0.021 | [10] -0.116
active: [2] -0.353

NDUFS4 (UniProt O43181)
inactive: [1] 0.052 | [2] 0.074 | [3] -0.037 | [4] -0.025 | [5] -0.007 | [6] 0.071 | [7] -0.079 | [8] -0.046 | [9] 0.033 | [10] -0.013

NOL7 (UniProt Q9UMY1)
inactive: [1] 0.226 | [2] 0.417 | [3] -0.086 | [4] -0.338 | [5] -0.019 | [6] 0.232 | [7] -0.123 | [8] -0.154 | [9] 0.316 | [10] 0.237

NOP53 (UniProt Q9NZM5)
inactive: [1] 0.174 | [2] 0.393 | [3] -0.014 | [4] -0.009 | [5] -0.132 | [6] 0.013 | [7] -0.111 | [8] -0.053 | [9] 0.516 | [10] 0.599

MTMR14 (UniProt Q8NCE2)
Sequence of UniProt Q8NCE2 (Q8NCE2 whole entry, looked up): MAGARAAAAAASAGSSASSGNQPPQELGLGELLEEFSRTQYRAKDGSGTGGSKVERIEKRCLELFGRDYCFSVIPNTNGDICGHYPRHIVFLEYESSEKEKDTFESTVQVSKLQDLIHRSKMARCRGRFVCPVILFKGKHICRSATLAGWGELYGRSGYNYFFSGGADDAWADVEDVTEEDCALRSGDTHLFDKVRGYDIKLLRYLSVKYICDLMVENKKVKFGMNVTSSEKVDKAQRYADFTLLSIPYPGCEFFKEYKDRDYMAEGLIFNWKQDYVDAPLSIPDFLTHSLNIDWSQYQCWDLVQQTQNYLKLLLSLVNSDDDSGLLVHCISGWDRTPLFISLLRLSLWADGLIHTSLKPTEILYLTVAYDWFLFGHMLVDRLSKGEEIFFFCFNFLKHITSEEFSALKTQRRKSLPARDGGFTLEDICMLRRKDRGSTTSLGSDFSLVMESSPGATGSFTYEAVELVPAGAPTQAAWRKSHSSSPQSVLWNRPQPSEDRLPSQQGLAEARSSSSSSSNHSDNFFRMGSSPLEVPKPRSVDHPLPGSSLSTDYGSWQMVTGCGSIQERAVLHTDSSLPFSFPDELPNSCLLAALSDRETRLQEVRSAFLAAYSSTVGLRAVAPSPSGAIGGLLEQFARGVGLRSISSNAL
active: [2] -0.622
inactive: [1] -0.194 | [3] 0.037 | [4] 0.019 | [5] 0.009 | [6] -0.056 | [7] 0.001 | [8] 0.026 | [9] 0.022 | [10] -0.039

NELFB isoform 2 (UniProt Q8WX92)
Sequence of UniProt Q8WX92 (Q8WX92 whole entry, looked up): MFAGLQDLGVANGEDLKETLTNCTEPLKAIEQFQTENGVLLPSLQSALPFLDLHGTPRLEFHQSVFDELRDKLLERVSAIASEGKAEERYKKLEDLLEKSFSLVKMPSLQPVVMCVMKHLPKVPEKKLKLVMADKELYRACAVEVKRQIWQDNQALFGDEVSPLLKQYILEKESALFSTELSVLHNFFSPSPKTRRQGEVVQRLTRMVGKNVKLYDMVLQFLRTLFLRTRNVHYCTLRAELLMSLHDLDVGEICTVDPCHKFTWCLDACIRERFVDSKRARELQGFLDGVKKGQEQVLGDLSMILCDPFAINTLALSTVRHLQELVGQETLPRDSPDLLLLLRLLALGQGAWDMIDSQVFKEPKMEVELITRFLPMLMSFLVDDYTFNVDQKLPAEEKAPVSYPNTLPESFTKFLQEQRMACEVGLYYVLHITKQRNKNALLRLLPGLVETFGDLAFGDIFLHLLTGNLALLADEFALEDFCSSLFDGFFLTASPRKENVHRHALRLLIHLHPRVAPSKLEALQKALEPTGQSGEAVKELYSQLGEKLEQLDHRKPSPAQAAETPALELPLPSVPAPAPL
inactive: [1] -0.176 | [3] 0.118 | [4] 0.072 | [5] -0.057 | [6] -0.012 | [7] 0.068 | [8] 0.041 | [9] -0.02 | [10] -0.116
active: [2] -0.68

OXSR1 (UniProt O95747)
active: [2] -0.274 | [10] -0.24
inactive: [1] -0.122 | [3] 0.049 | [4] 0.03 | [5] -0.018 | [6] -0.077 | [7] 0.043 | [8] 0.053 | [9] 0.008

NT5DC1 (UniProt Q5TFE4)
inactive: [1] 0.165 | [2] 0.051 | [3] -0.026 | [4] 0.045 | [5] 0.015 | [6] -0.054 | [7] 0.014 | [8] 0.008 | [9] -0.037 | [10] -0.063

MSH3 (UniProt P20585)
inactive: [1] -0.032 | [2] -0.179 | [3] -0.003 | [4] 0.062 | [5] -0.072 | [6] -0.019 | [7] -0.028 | [8] 0.019 | [9] -0.008 | [10] 0.047

NDUFA9 (UniProt Q16795)
inactive: [1] -0.082 | [3] 0.073 | [4] 0.03 | [5] -0.029 | [6] -0.053 | [7] 0.035 | [8] 0.064 | [9] -0.017
active: [2] -0.26 | [10] -0.367

NUDCD2 (UniProt Q8WVJ2)
Sequence of UniProt Q8WVJ2 (Q8WVJ2 whole entry, looked up): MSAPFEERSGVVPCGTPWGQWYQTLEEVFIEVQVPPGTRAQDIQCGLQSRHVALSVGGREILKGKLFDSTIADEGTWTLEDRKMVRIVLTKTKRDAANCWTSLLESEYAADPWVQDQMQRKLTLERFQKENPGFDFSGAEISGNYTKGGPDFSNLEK
inactive: [1] -0.177 | [3] 0.056 | [4] -0.098 | [5] -0.042 | [6] 0.021 | [7] 0.081 | [8] 0.093 | [9] 0.023 | [10] -0.291
active: [2] -0.566

PAK1 isoform 2 (UniProt Q13153)
inactive: [1] 0.032 | [2] -0.022 | [3] -0.024 | [4] 0.046 | [5] 0.043 | [6] -0.122 | [7] 0.064 | [8] 0.016 | [9] -0.062 | [10] -0.031

NOL11 (UniProt Q9H8H0)
inactive: [1] 0.029 | [2] -0.097 | [3] -0.025 | [4] -0.015 | [5] -0.031 | [6] -0.027 | [7] -0.005 | [8] -0.025 | [9] -0.028 | [10] 0.126

OSBPL8 (UniProt Q9BZF1)
inactive: [1] -0.068 | [2] -0.026 | [3] 0.062 | [4] -0.118 | [5] 0.271 | [6] 0.061 | [7] 0.055 | [8] 0.031 | [9] 0.09 | [10] -0.114

NCOA7 (UniProt Q8NI08)
Sequence of UniProt Q8NI08 (Q8NI08 whole entry, looked up): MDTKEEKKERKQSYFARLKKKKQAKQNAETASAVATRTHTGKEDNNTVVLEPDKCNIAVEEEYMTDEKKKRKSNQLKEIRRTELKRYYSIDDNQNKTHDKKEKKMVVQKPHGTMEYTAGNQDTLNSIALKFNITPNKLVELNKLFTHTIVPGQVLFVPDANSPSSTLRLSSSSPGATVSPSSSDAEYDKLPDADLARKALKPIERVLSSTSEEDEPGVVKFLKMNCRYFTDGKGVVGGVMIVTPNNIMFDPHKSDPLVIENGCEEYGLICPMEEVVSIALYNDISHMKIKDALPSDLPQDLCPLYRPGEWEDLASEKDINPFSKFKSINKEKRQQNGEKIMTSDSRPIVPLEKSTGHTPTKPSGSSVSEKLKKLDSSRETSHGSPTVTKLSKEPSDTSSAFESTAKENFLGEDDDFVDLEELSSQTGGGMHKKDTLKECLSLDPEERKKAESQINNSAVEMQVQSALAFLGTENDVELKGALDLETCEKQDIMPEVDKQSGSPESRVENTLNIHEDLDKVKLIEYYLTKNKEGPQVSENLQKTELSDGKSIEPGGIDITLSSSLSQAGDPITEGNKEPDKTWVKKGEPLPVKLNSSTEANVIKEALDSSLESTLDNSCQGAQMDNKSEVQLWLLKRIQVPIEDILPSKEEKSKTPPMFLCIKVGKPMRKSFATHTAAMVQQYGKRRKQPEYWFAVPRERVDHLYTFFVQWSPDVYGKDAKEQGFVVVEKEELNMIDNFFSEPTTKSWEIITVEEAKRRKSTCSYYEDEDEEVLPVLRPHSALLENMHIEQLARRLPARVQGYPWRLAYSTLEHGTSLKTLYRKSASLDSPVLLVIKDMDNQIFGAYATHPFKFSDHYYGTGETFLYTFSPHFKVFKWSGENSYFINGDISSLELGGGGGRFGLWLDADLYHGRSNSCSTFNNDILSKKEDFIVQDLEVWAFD
active: [2] -0.287
inactive: [1] -0.035 | [3] 0.124 | [4] 0.021 | [5] -0.091 | [6] -0.004 | [7] -0.002 | [8] 0.099 | [9] -0.009 | [10] -0.265

ORC3 (UniProt Q9UBD5)
inactive: [1] -0.167

MORF4L2 (UniProt Q15014)
inactive: [1] 0.074 | [2] 0.023 | [3] 0.014 | [4] 0.085 | [5] 0.014 | [6] 0.075 | [7] -0.125 | [8] -0.051 | [9] 0.12 | [10] 0.076

NDUFA6 (UniProt P56556)
Sequence of UniProt P56556 (P56556 whole entry, looked up): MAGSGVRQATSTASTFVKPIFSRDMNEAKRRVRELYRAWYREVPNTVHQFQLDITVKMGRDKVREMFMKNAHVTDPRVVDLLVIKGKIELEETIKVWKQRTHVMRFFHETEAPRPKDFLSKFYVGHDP
inactive: [1] -0.069 | [2] -0.252 | [3] 0.098 | [4] 0.115 | [5] -0.086 | [6] -0.089 | [7] 0.081 | [8] 0.116 | [9] -0.022 | [10] -0.072
